# Pf growth 96h: Primary qHTS for delayed death inhibitors of the malarial parasite plastid, 96 hour incubation. Potency, µM (top dose mostly 28.7 µM), for inactives: at the top dose activity change, negative = inhibition, actives largely listed as inhibitors. AID 504834, 2011. 6.9% of 320,000 active. P. falciparum luciferase reporter growth, 96 h; active means well fitted inhibition curve with a large enough effect; inconclusive means small, poorly fitted or top-dose-only effect, or another doubt; inactive means no such curve, though single readings can be large or run the other way; further: potency means the concentration at half of the fitted maximal effect; on the % scale 0 is the no-effect control and ±100 the full control effect
#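 Erythrocytes infected with luciferase-expressing P. falciparum were dispensed at 2% hematocrit and 0.05% parasitemia (final), then incubated with compounds 96 hours at 37 C in 5% CO2. Luminescence after detection reagent addition reported growth.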
# NS1 inh: qHTS Assay for Inhibitors of Influenza NS1 Protein Function. Potency, µM (top dose mostly 46.1 µM), for inactives: at the top dose activity, positive = more growth. 0.4% of 270,000 active. AID 2326, 2010; further: potency means the concentration at half of the fitted maximal effect; actives are rising curves; nearly all actives have a fitted effect of over 50% in size
#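 In this qHTS, NS1 from influenza A is expressed in budding yeast, where it slows growth. Cells are switched from glucose to 2% galactose medium (pH 6.0, -URA), treated with compound, and growth recovery is read at OD600.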
# Cycloheximide cs: Cycloheximide Counterscreen for Small Molecule Inhibitors of Shiga Toxin; 12% of 300,000 active; cell reporter, cycloheximide protein synthesis inhibition counterscreen; max response, %; AID 2314, 2010; in the data active means max response mostly above about 13%, no sharp cut-off; inactive means mostly below about 14%; further: read at 38.3 µM for the half of the compounds with a filed dose; 0% is about no effect
# SARS PLP yeast: qHTS of Yeast-based Assay for SARS-CoV PLP | 0.19% of 330,000 active | S. cerevisiae expressing SARS-CoV PLpro, growth rescue | Potency, µM (titrated, usually from 32.9 µM), for the others: at the top dose activity, positive = growth rescue, actives largely listed as activators; further: potency means the concentration at half of the fitted maximal effect; 0% is about no effect; nearly all actives have a fitted effect of over 55% in size
# Pf growth 48h: Primary qHTS for delayed death inhibitors of the malarial parasite plastid, 48 hour incubation; P. falciparum luciferase growth in erythrocytes, 48 h; Potency, µM (highest dose often 28.7 µM), for inactives: at the top dose activity change, negative = inhibition, hits mostly inhibitors; 5.9% of 310,000 active; AID 504832, 2011; active means well fitted inhibition curve with a large enough effect; inconclusive means small, poorly fitted or top-dose-only effect, or another doubt; inactive means no such curve, though single readings can be large or run the other way; further: potency means the concentration at half of the fitted maximal effect; on the % scale 0 is the no-effect control and ±100 the full control effect
#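 Read-out is firefly luciferase luminescence from an integrated reporter in P. falciparum, so falling signal marks reduced parasite growth. Infected erythrocytes were at 2% hematocrit and 0.1% parasitemia (final) in Albumax-supplemented RPMI 1640.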
# Shiga inhibitor: A qHTS for Small Molecule Inhibitors of Shiga Toxin; Vero cells, Shiga toxin protein synthesis inhibition reporter; AID 2315, 2010; 9.2% of 290,000 active; inhibition, % at 38.7 µM; in the data active means inhibition mostly above about 28%, no sharp cut-off; inactive means mostly below about 43%; further: 0% is about no effect
# Starred values were filed as active, the others as inactive; ? = inconclusive; nt = not tested or not shown; + = active, no number; [ ] = another dose, or the depositor's remark. Shown are actives, neighbours in structure and some others; about 21% of the full set was active somewhere. Unless noted, the call rests on the fitted dose curve.
SMILES,Pf growth 96h,NS1 inh,Cycloheximide cs,SARS PLP yeast,Pf growth 48h,Shiga inhibitor
O=C1NC2(CCCCCC2)C(=O)N1Cc1ccc([N+](=O)[O-])cc1,?,-1%,-6,20%,5%,-8
Cc1ccc(NC2CCCN(C(=O)CCc3scnc3C)C2)cc1C (stereo not given),-28%,-2%,-2,-4%,-28%,10
Cc1ccc(-n2c(SCC(=O)Nc3cc(C)on3)nc3ccccc3c2=O)cc1,nt,1%,13,11%,21%,-12
CCOc1ccc(CN(C)CC(=O)NCc2ccc(F)cc2)cc1,12%,17%,4,-1%,-1%,-11
O=[N+]([O-])c1ccc2nc(-c3ccc(Cl)cc3)[nH]c2c1,-104%,-70%,92*,-74%,?,+
CCc1ccc(/C=N\n2cnnc2)cc1,0%,-5%,1,-2%,-2%,-4
C=CCSc1nc2ccccc2n1C(=O)/C=C/c1cc(OC)c(OC)c(OC)c1,-5%,3%,49*,-1%,?,111*
CN(C)C(Cc1ccc(C#N)cc1)C(=O)c1ccccc1 (stereo not given),15%,5%,29*,-9%,1%,32
CCCCOc1ccc(CC2CCC(=O)NC2=O)cc1 (stereo not given),44%,-4%,13*,0%,8%,3
O=C(Nc1ccc(Cc2ccc(NC(=O)C3CC3)c(O)c2)cc1O)C1CC1,10µM*,?,-3,2%,4%,-5
Cc1cc(-c2ccc(Br)cc2)n[nH]1,73%,2%,31*,-2%,118%,82*
CCSc1nc2ccccc2n1CCOc1ccccc1,?,2%,21*,?,?,48*
CCc1cccc2cc3c(N)c(C(=O)Nc4ccc(S(=O)(=O)N5CCCC5)cc4)sc3nc12,?,4%,-2,17%,12µM*,-13
CC(/C=C/c1ccccc1)=N\NC(=O)c1ccc(Br)cc1,1%,nt,-4,1%,?,16
O=C(Nc1nc2ccc(S(=O)(=O)N3CCCC3)cc2s1)C1CCCCC1,1%,-17%,-4,7%,?,1
COc1ccccc1C(=O)N(NC(=O)Oc1ccccc1)C(C)(C)C,13%,5%,-1,-9%,-5%,-4
CCOc1ccc(C=C2SC(=O)N(CCN)C2=O)cc1,nt,nt,-18,nt,nt,-17
COc1ccc(OC)c(C(=O)COC(=O)c2cccnc2Cl)c1,16%,nt,10,0%,-11%,18
COc1ccc(C(=O)Nc2ccccc2C(=O)Nc2cc(C)ccn2)cc1,-23%,2%,41*,-10%,113%,nt
Oc1[nH]c2ccccc2c1C=Nc1ccccc1,97%,-6%,33*,-2%,163%,74*
O=C(C1=C[C@H](c2ccccc2)C[C@H](OCc2ccc(CO)cc2)O1)N1CCN(Cc2ccccc2)CC1,?,-7%,-1,-1%,?,-4
CC/C(C)=N/NC(=S)NCc1ccco1,-5%,-6%,-2,-2%,-18%,-4
Clc1ccc(CN(Cc2ccccc2)C(c2cccs2)c2nnnn2C2CCCC2)cc1 (stereo not given),?,-17%,-1,nt,12µM*,11
O=C(Nc1cccc(NC(=O)c2nccc3ccccc23)c1)c1ccco1,?,-44%,45*,-7%,153%,130*
COc1cccc(-c2ccc(=O)n(CC(=O)Nc3ccc(S(=O)(=O)NCC(C)C)cc3)n2)c1,?,8%,-1,-1%,?,-2
SMILES,Pf growth 96h,NS1 inh,Cycloheximide cs,SARS PLP yeast,Pf growth 48h,Shiga inhibitor
Cc1cccc(C2=NC(C(F)(F)F)(C(F)(F)F)c3c(n(-c4ccc(F)cc4)c(=O)[nH]c3=O)N2)c1,12µM*,2%,-4,-9%,13µM*,-8
Clc1ccc(OCc2nnc(-c3ccccc3Br)o2)cc1,8%,-25%,12*,?,6%,49
Cc1cc(NC(=O)c2cccc(S(=O)(=O)N3CCCCCC3)c2)no1,8.3µM*,-7%,0,?,nt,-16
Cc1nnc(SCc2nc3ccccc3s2)n1N,195%,8%,44*,1%,101%,76*
COc1cc(CN2CCC(CO)(CCOc3ccccc3)CC2)cc(OC)c1,12µM*,-4%,-1,-1%,12µM*,-12
CNc1nc(-c2ccc(Cl)cc2)cs1,18%,-47%,27*,-4%,83%,76*
Cc1cccc(C(=O)N[C@H](C(=O)Nc2ccc(C)c(S(=O)(=O)N3CCOCC3)c2)C(C)C)c1,nt,nt,nt,12%,nt,nt
Cc1ccc(Sc2ncccc2C(=O)NCc2cc([N+](=O)[O-])ccc2O)c(C)c1,?,-81%,66*,-10%,-20%,104*
CCOc1cccc(C(=O)Nc2ccc(NC(=O)c3cc4ccccc4o3)c(OC)c2)c1,50%,9%,-2,-5%,8%,2
COc1ccc(CCn2c(C)cc(C(=O)CSc3nnnn3-c3ccccc3)c2C)cc1,19%,2%,-2,11%[6.58 µM],nt,-3
Cc1ccc(NC(=O)CC2SC(=Nc3ccc(O)cc3)NC2=O)cc1 (stereo not given),?,nt,2,0%,-23%,6
COc1ccc2cc3cc(C(=O)NCCCN4CCc5ccccc5C4)sc3nc2c1,?,7%,35*,9%,?,71*
Cc1cc(N2CCC(C)CC2)nc(NCc2ccccc2)n1,7.4µM*,-43%,-5,-15%,10µM*,10
CCn1ncc(C(=O)Nc2ccc(S(=O)(=O)N3CCCC3)cc2)c1C,?,0%,7,-3%,?,9
Nc1nc(NC(=O)c2ccc(Cl)cc2)nn1-c1ccccc1,253%,17%,17*,6%,42%,33
Cc1ccc(S(=O)(=O)Cn2nnnc2CN(Cc2ccco2)Cc2cccs2)cc1,18%,-15%,-4,-27%,10µM*,11
Cc1cc(C(=O)NN=C(CCC(=O)O)c2cccs2)c(C)o1,nt,nt,nt,4%,nt,nt
CCc1ccc(OCCNC(=O)c2ccco2)cc1,37%,-29%,34*,-7%,-28%,52*
COCCN(CCOC)c1cc(C)c(C#N)c2nc3ccccc3n12,10µM*,6%,-2,-4%,?,12
O=C(Cc1ccccc1)Nc1ccc(NC(=O)c2ccc(Br)cc2)cc1,?,-1%,-2,-1%,-9%,nt
CC(C)(C)c1ccc(CN(Cc2ccco2)Cc2nnnn2C2CCCC2)cc1,5.2µM*,17%,1,-2%,9.3µM*,68
Cc1cc(N2C(=O)C(O)=C(C(=O)c3ccc(C)o3)C2c2ccc([N+](=O)[O-])cc2)no1 (stereo not given),?,15%,-1,4%,-17%,6
CCNc1nc(Cl)nc(NCc2ccccc2)n1,?,10%,-5,2%,-7%,-5

# Source: PubChem BioAssay (National Center for Advancing Translational Sciences (NCATS))
